Target: FAM73A
Test: pooled miR-30 sensor sort-seq; sequence = guide strand
Conditions: shRNA
Further: reference of the scale not given here.

Sequence	sensor-assay potency score (higher = more potent)
TTGAATAGCGCACCTTCTCAAA	-1.12
TAGCATAGTTACAAACTTGAGA	-0.258
TAATATCATCTTCATCTGCTTT	-0.807
TTTAATATCATCTTCATCTGCT	0.76
TACTGGAACAACTTGAACCTTT	0.0533
TAGACAACTACTTGTATGCCTC	-0.255
AACAACTTGAACCTTTGTCTGA	-0.33
TTAAGTATAAGTTCTCTGGAGT	-0.00837
TTCTGTTTCAGCACCGACCAAC	-0.471
TTGAACCTTTGTCTGATGCTGC	0.182

Target: FAM75A3
Test: as above
Conditions: shRNA

Sequence	sensor-assay potency score (higher = more potent)
AAATTCACTAACAACCTCCTCC	0.396
TGATTCGTCCTGAAGCTGCATC	-0.869
TGGTGATTCGTCCTGAAGCTGC	-1.37
TTCGTCCTGAAGCTGCATCAGA	-0.939
TTCACTAACAACCTCCTCCATA	-0.534
TAAACTTCTCACTCTTGTGAAT	-1.14

Target: FAM89B
Test: as above
Conditions: shRNA

Sequence	sensor-assay potency score (higher = more potent)
TGGATTGACTCGTACAGGCCCC	-0.992
TGACAGGACGACGCGGGCCGGC	-1.62
ATCGGGAGGCTCCTCGTCGTCA	-1.39
TTGTAGTCCTGGATTGACTCGT	0.301
TCAGGTCTTGGCACAGGTGTTT	-0.832
TAGTCCTGGATTGACTCGTACA	-1.39
TCCTGGATTGACTCGTACAGGC	-1.73
TTTGTAGTCCTGGATTGACTCG	-1.36
TTGCGCAGCGCGGCCAGCGCTG	-1.52
TGTAGTCCTGGATTGACTCGTA	-0.175
AACATCTCCTTGCGCAGCGCGG	-1.39
TTAAGGAGGCCGCTGAGGCCGC	-1.49

Target: FAM9C
Test: as above
Conditions: shRNA

Sequence	sensor-assay potency score (higher = more potent)
TTTTGCAATCTTTTCAATCCTT	0.00533
TAACAGGTTTTCTTTCCTCATG	-1.34
TTACTGGATCCTTTCCTGCAAG	-1.19
TATTTTAATTTGTTCTTCCTTT	-0.236
ATTCTGTTCTTTATTTCGCTGC	-0.428
ATCAGTTACATCTCCCTCCTTT	-0.105
AACATTTTTAATTCTGTTCTTT	-0.182
TAACTAAACACTGTCATGTGGT	0.0242
AATATCTTCTAGCTCCTTGGTA	-0.174
TTTGCAATCTTTTCAATCCTTT	-0.0948
TTAACTAAACACTGTCATGTGG	0.189

— the OligoGym collection
